From the supplement of paper PMC3334620
In all, about 33,000 sequences were measured (“E-score (-0.5 to 0.5)”: median about -0.032, highest 2% from about 0.36 on). The sample holds the highest values, similar sequences and a random draw of the others, so the mix is not that of the screen.

The sequences below were run against T1, Sko1 (UniProt Q02100) (assay: PBM E-score (8-mer binding enrichment) (E-score (-0.5 to 0.5)); higher = stronger / more preferred TF binding). Conditions: protein concentration: 200 nM; construct: GST-full length.
T1 sequence: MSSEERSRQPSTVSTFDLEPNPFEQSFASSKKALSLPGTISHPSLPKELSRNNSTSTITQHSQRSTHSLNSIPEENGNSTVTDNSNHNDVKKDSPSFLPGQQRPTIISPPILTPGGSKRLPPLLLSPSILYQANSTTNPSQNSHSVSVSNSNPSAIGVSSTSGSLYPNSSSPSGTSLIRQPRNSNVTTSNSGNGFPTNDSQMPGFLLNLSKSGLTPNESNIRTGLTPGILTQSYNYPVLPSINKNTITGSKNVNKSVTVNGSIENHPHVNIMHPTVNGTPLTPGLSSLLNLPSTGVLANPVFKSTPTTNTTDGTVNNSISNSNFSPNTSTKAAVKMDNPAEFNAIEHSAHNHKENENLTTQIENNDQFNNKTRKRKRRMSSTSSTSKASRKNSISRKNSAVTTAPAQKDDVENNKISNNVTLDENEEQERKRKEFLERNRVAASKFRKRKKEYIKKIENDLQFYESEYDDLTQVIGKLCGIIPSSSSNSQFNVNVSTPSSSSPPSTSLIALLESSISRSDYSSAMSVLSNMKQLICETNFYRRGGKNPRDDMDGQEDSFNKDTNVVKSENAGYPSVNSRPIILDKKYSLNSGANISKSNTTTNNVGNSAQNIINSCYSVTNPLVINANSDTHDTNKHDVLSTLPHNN
In short: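 The E-score, a modified Wilcoxon-Mann-Whitney statistic, was computed by the Universal PBM Analysis Suite for every ungapped eight-base word pooled with its reverse complement. Scans behind it were normalised with masliner after bound GST-tagged yeast transcription factors were detected with fluorescent anti-GST. The proteins, at about 100-200 nM, had been applied to universal all-10-mer Agilent arrays made double-stranded by primer extension.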

Row | Sequence | PBM E-score
1 | ACGCACAG | 0.254
2 | CCGTTATA | 0.0635
3 | CCGTGTGC | -0.179
4 | ACTCTTGG | -0.179
5 | ACGATTCG | 0.059
6 | ATCGTAAG | 0.234
7 | GATCCACA | -0.0832
8 | GCGTAGTA | 0.279
9 | ACCTGTGA | 0.115
10 | GGGACGAA | -0.164
11 | ACGTTACG | 0.428
12 | CCACCAAG | -0.374
13 | ACGTGGGC | 0.347
14 | AAGTATGG | 0.023
15 | ATATAGAG | -0.151
16 | TCACAACA | 0.251
17 | CCGTAGAC | -0.135
18 | CAGTCGTC | 0.0351
19 | CACACGTC | 0.446
20 | ACGTCCTC | 0.206
21 | CGACGTCA | 0.486
22 | GCACGTCC | 0.0489
23 | CGCGTGAC | 0.267
24 | CACACATA | 0.0532
25 | ATTGTTAC | 0.362

Row | Sequence | PBM E-score
26 | AGATGACA | 0.256
27 | CTGCTACA | -0.0447
28 | AGCACGTG | 0.397
29 | CCGTCAGG | -0.0861
30 | GCTAAGCC | -0.23
31 | GTCTGATA | -0.114
32 | ATCGCCAA | -0.119
33 | GACGTACC | 0.433
34 | AGGACGAC | -0.114
35 | CCACGTGC | 0.341
36 | AGTGACGC | 0.416
37 | AGTCACAG | -0.0124
38 | GCCGTCGC | -0.133
39 | TGCGTACA | 0.36
40 | ACGCGTAG | 0.259
41 | ATGTACGG | -0.046
42 | CTTCCTAC | -0.225
43 | ATTTAGTG | 0.0842
44 | CTTTTTAA | 0.112
45 | AAACAAGG | -0.131
46 | AGCGTGAT | 0.147
47 | ATGCAAAA | 0.116
48 | CCAACGTC | 0.236
49 | ATGTCGTC | 0.365
50 | CACGTTCA | 0.171

Row | Sequence | PBM E-score
51 | CGACGTGA | 0.344
52 | AGTACATC | 0.142
53 | GGACCATA | -0.148
54 | ATTTTACC | 0.252
55 | AAGTATCG | -0.0131
56 | AAGGCTGT | -0.282
57 | GCACCCGC | -0.0958
58 | ATGATGTC | 0.446
59 | AACCACGA | -0.0344
60 | AGTAATGA | 0.247
61 | GTTACGGA | 0.0875
62 | CACGCACA | 0.222
63 | CAGGGAGG | -0.23
64 | TATTACCA | 0.227
65 | CATACCCA | 0.108
66 | ACGTATAC | 0.463
67 | AGACGTAC | 0.395
68 | ACGTACGA | 0.414
69 | CTTGGGTC | -0.348
70 | CCGTACCC | -0.335
71 | AAACAGCT | -0.0726
72 | GCTCAAAC | -0.0717
73 | GGAACTAA | -0.0195
74 | TACGGCTA | -0.0295
75 | CTTCTCTA | -0.284

Row | Sequence | PBM E-score
76 | AGAAGCAT | -0.0822
77 | GGAACGGA | -0.185
78 | GGCGAAAA | 0.0196
79 | CGTAAAAG | 0.288
80 | CAATATTA | 0.264
81 | ACGTGTTA | 0.434
82 | GACCTTAC | 0.0378
83 | GTGATGAA | 0.111
84 | CCGCAACC | -0.2
85 | CGTACGAA | 0.269
86 | ATTCGTCG | 0.22
87 | CACGTAAG | 0.448
88 | ACTTCTAA | -0.0244
89 | CCTACGGA | -0.182
90 | CACGTACA | 0.389
91 | GTAGAGGA | -0.194
92 | AGCGCGAT | -0.0488
93 | GATACGGA | -0.0181
94 | ACGTGTGA | 0.401
95 | ATCATACC | 0.171
96 | ACTTCGGC | -0.00736
97 | CCGTATTC | 0.0573
98 | AAAGACGT | 0.448
99 | ACCAAGGC | -0.197
100 | GCGTACGA | 0.238

Row | Sequence | PBM E-score
101 | ACACACGG | -0.0648
102 | CACACCCC | -0.208
103 | CTTATGAC | 0.374
104 | ACGTCAGA | 0.479
105 | AATACGGG | -0.111
106 | CGCACGTA | 0.408
107 | GGCTCACA | -0.118
108 | GGATGCAC | -0.16
109 | AGTTGCAA | 0.219
110 | TCTACTAA | 0.0947
111 | GGTATTAC | 0.204
112 | GTGCGTAA | 0.418
113 | CGACCGCA | -0.266
114 | GCGCCCGC | -0.165
115 | AACTTACA | 0.0844
116 | ATGGCGTA | 0.449
117 | AACTGACT | -0.0679
118 | AATGACGA | 0.476
119 | GCAGTCAC | -0.0169
120 | GTATGCAA | 0.177
121 | CGGTAGCC | 0.0295
122 | ATTACATA | 0.386
123 | AGCGTAGA | -0.0243
124 | ACGTCAAC | 0.469
125 | CTATCATC | 0.0137

Row | Sequence | PBM E-score
126 | CCGACCGG | -0.294
127 | AGGACGCC | -0.21
128 | CGCTGACC | -0.15
129 | ATCTTCGC | 0.1
130 | CCGTAACG | -0.103
131 | ACGTACTG | 0.412
132 | GGTCTCCA | -0.19
133 | AGGAGCCA | -0.258
134 | GACTGGCC | -0.338
135 | GCGGTTAA | -0.186
136 | AAGTAGGG | -0.0549
137 | GCTACGAA | 0.239
138 | GTTCGTTA | 0.107
139 | CATTTGCG | 0.179
140 | CCGATTAC | 0.0359
141 | CAGTTCAG | -0.112
142 | AACTGACA | 0.183
143 | AAACGTAC | 0.37
144 | CGTATTAG | 0.382
145 | TATGACGA | 0.475
146 | CACTGCAG | -0.064
147 | GTGACGAA | 0.446
148 | ACACGTCT | 0.292
149 | AAATCTCG | 0.014
150 | ACGAGATA | 0.207

Row | Sequence | PBM E-score
151 | AATCACGT | 0.429
152 | GGTCAGAC | -0.241
153 | AAACCTTG | 0.0199
154 | AGCGTTAT | 0.0494
155 | AGCGTACA | 0.0563
156 | CCACGTAA | 0.456
157 | AAGTACCT | -0.0422
158 | ACATTACT | 0.0825
159 | GCGTGTGA | 0.107
160 | ACACGAAT | 0.233
161 | GACACGCC | 0.0381
162 | ACTGGTTC | -0.132
163 | CGCGACGA | 0.125
164 | ATCCACCG | -0.0573
165 | CAGAAGAA | 0.0487
166 | CTCTTACA | -0.0812
167 | AGTAAGAG | -0.117
168 | GGCCATCA | -0.165
169 | GACGTCGA | 0.364
170 | CATGACTA | 0.0134
171 | AGGTCACT | -0.0104
172 | CGTGACGA | 0.411
173 | AACCGTTG | -0.00171
174 | GTATGTCA | 0.398
175 | GACGTGAC | 0.432

Row | Sequence | PBM E-score
176 | AACCGCCC | -0.295
177 | ATCGTCTC | -0.0603
178 | CAGGCAGC | -0.349
179 | CTGCGTCA | 0.435
180 | GCAAACGA | 0.136
181 | CGTAACCA | 0.389
182 | ACGTAGCA | 0.412
183 | CTGGCAAC | -0.23
184 | CGCACGCA | 0.211
185 | CTGACGGC | -0.167
186 | ACGTGAAA | 0.386
187 | GTAACTGA | 0.126
188 | AATACGAG | 0.244
189 | GCGTAACA | 0.317
190 | CTTTCGTA | 0.339
191 | CGTTCGAG | 0.189
192 | AAGTACGA | 0.201
193 | GGACTCGA | -0.342
194 | GAGTATAC | 0.192
195 | GGAAAACC | -0.128
196 | TAGGCTCA | -0.19
197 | ACGTATCT | 0.419
198 | GCAACGAA | 0.148
199 | CGTAACCC | 0.289
200 | CCGCTCAC | -0.0552

Row | Sequence | PBM E-score
201 | ACGTGTTG | 0.426
202 | ATCGTAAT | 0.401
203 | CGTGCTAC | 0.208
204 | AATTGGGT | 0.12
205 | CACTCCTC | -0.168
206 | AGCGTACT | -0.0878
207 | ACCGTAAT | 0.201
208 | GAAACGGA | 0.15
209 | ATACTTAG | -0.0209
210 | AGAGTCAT | -0.0362
211 | GTACGTGA | 0.416
212 | GGGCAATA | -0.14
213 | TATGAGCA | 0.00789
214 | AGATATTC | 0.0644
215 | GGACGTCA | 0.466
216 | CATTGCAG | 0.0387
217 | CCGTCTTC | -0.306
218 | ACGACGTG | 0.365
219 | ATCTTGGC | -0.119
220 | CGCTGAGA | -0.0923
221 | CAGGCCGA | -0.182
